MIN6 prolif-1 = MIN6 beta-cell proliferation induction | MIN6 cells proliferation, ATPlite luminescence, 48 h; cells starved in 0.2% serum; 100% = growth in 10% serum | AID 2380 | proliferation, % at 10 µM | 330,000 compounds, 0.29% hits;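 active means compounds whose signal lies at least 3.5 SD above the mean of all wells on their plate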;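 further: 0% = DMSO-treated cells in low-serum medium and 100% = 10% serum control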
OPRM1-OPRD1 inv = mu-delta opioid heterodimer inverse agonism; cell-based MOR-DOR heterodimer luminescence; inhibition, % at 9.3 µM; 340,000 compounds, 0.21% hits; AID 504357; in the data active means inhibition above about 22%, passing the limit was not always enough;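 further: 0% = cells with DMSO and 100% = wells without cells with DMSO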
MOR-DOR ag = OPRM1-OPRD1 heterodimerization agonism; P35372+P41143; cells, luminescence; activation, % at 9.3 µM; 340,000 compounds, 0.3% hits; in the data active means activation above about 18%;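 further: 0% = vehicle-treated cells and 100% = reference agonist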
HTR5A inv ag = inverse agonist of human HTR5A in OPRM1-OPRD1 counter-screen; 340,000 compounds, 0.083% hits; AID 504634; inhibition, % at 9.3 µM; HTR5A cell line, luminescence, inverse agonism; P47898; in the data active means inhibition mostly above about 23%, no sharp cut-off; inactive means mostly below about 18%;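 further: 0% = cells with DMSO and 100% = no-cell wells with DMSO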
HTR5A ag ctr = HTR5A agonism, opioid heterodimer counter-screen | HTR5A agonist assay, luminescence, cell-based | activation, % at 9.3 µM | 340,000 compounds, 0.61% hits; in the data active means activation mostly above about 9.5%, no sharp cut-off; inactive means mostly below about 7.6%;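 further: 0% = cells with vehicle only and 100% = reference agonist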
p-CIP stab down = lowers stability of the mouse p/CIP coactivator protein | Q05BA5 | F442A p/CIP-EGFP cells, EGFP fluorescence, 16 h | decrease of EGFP signal, % at 10 µM | 290,000 compounds, 0.01% hits | AID 1984;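 active means EGFP signal decrease of at least 30% at 10 µM or well 3 SD below plate mean, unless failing retest; inactive means the rest, including hits failing retest or dose response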
MIN6 prolif-2 = MIN6 beta-cell replication induction, confirmed; shares compounds with MIN6 prolif-1; MIN6 beta-cell proliferation, ATPlite luminescence, 48 h; cells kept in 0.2% serum; scaled between 0.2% and 10% serum; proliferation increase, % at 50 µM; 920 tested, under 10 active; AID 463095;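 active means proliferation increase above 40% at any of the four tested concentrations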
* hit, by the source's call; . = not tested or not shown. A selection: hits, their analogues and other compounds. The true share with any hit is near 1.4%.

SMILES	MIN6 prolif-1	OPRM1-OPRD1 inv	MOR-DOR ag	HTR5A inv ag	HTR5A ag ctr	p-CIP stab down	MIN6 prolif-2
Cc1ccc(S(=O)(=O)NN=C2CCC(C(C)(C)C)CC2)cc1[N+](=O)[O-] (stereo unspecified)	-5	6	-1	-36	10	-5	.
CS(=O)(=O)NCCSCc1ccccc1	-1	13	-3	23	-2	2	.
CC(=O)C1=C(O)C(=O)N(Cc2ccccc2)C1c1ccc(N(C)C)cc1 (stereo unspecified)	6.1*	9	-2	6	-2	-2	0
COC(=O)[C@H](CCSC)NC(=O)NCc1ccc(S(N)(=O)=O)cc1	8.2*	1	0	-17	-1	-13	-3
O=C1CSC(c2ccccc2)N1CCc1ccccc1 (stereo unspecified)	7.5*	8	-2	11	0	-18	0
COc1ccccc1NC(=O)C1CCCN(c2nc(C)cc(C)n2)C1 (stereo unspecified)	7.5*	-3	1	-7	-3	-1	3
COc1cc(/C=N/NC(=O)CCOc2ccccc2C)cc(Br)c1O	7.3*	12	-2	-3	1	-7	-4
CCCCNC(=S)NNC(=O)c1csc(C)c1CC	0.0*	14	-3	-16	-1	-12	-2
N#Cc1ccccc1NC(=O)COC(=O)/C=C/c1ccc(S(=O)(=O)N2CCOCC2)cc1	-2	10	-2	-9	3	.	.
COc1ccc(-c2nc3c(c(SCC(=O)N4CCCC4)n2)COC(C)(C)C3)cc1	11*	13	-2	-18	-1	-14	-5
C=CCC[C@@H](Cc1ccc(F)cc1)C(=O)OC[C@H](C)NC(=O)[C@@H](CC=C)CC(=O)N[C@@H](CO)Cc1ccccc1	-4	-15	3	-22	8	.	.
O=C1CNCc2[nH]c3ccccc3c2N1c1ccccc1	-3	0	0	7	-3	-7	.
Cc1[nH]n(-c2nc(-c3ccccc3)cc(=O)[nH]2)c(=O)c1CCO	9.6*	-10	2	-1	0	11	0
CCCCC[C@@H](/C=C/C1C(=O)C=C[C@H]1C/C=C\CCCC(=O)O)OC(C)=O (stereo partly specified)	.	15	-3	-13	4	.	.
COc1ccc(N(C(=O)Cc2cccs2)C(C(=O)NC2CCCC2)c2ccncc2)cc1 (stereo unspecified)	0	5	-1	-23	8	14	.
COc1ccc(C2=Nn3c(nnc3-c3ccncc3)SC2)cc1	14*	17	-3	0	-7	-15	4
COC(=O)CNC(=O)COC(=O)/C=C/c1ccc2ccccc2n1	10*	8	-2	-18	-2	-12	-5
COc1ccc(S(=O)(=O)N2CCCCC2)cc1NC(=O)c1cncc(Br)c1	5	10	-2	-11	3	.	.
O=C1Nc2ccc(Br)cc2C1=C1CCCCC1	-3	-4	1	5	-1	-1	.
CCOC(=O)c1ccccc1OCc1cc(/C=N/n2cncn2)ccc1OC	7.8*	11	-2	6	3	-7	2
COc1cc(C(=O)OCC(=O)NCC2CCCCC2)ccc1OCC(C)C	-1	-1	0	-14	5	.	.
COCCn1ccc2c(OCC(=O)NCc3ccc(C)cc3)cccc2c1=O	6	11	-2	-4	-8	.	.
COc1ccc(N(C(=O)CNC(=O)c2cccs2)C(C(=O)NC2CCCC2)c2ccncc2)cc1 (stereo unspecified)	7.3*	12	-2	0	0	-7	0
O=C(COc1ccc(Cl)cc1Cl)N/N=C/c1cccnc1	-1	4	-1	-3	1	12	.
CCN1C[C@@H]2[C@@H]3C(=O)N(Cc4ccccc4)C(=O)[C@@H]3[C@](CC)(C(=O)OC)N2C1=NC	.	15	-3	-1	0	.	.
SMILES	MIN6 prolif-1	OPRM1-OPRD1 inv	MOR-DOR ag	HTR5A inv ag	HTR5A ag ctr	p-CIP stab down	MIN6 prolif-2
C=CCNC(=O)c1c2c(nc3ccccc13)-c1ccccc1CC2	7.0*	14	-3	4	2	-16	-4
CC1=C(C(=O)Nc2ccccc2)C(c2ccncc2)C(C#N)=C(SCC(=O)NC2CC2)N1 (stereo unspecified)	8.3*	14	-3	13	-5	-4	2
Cc1ccc(C(=O)NC(C)c2ccc(F)cc2)cc1 (stereo unspecified)	1	2	0	1	0	-10	.
CCN1C[C@@H]2[C@@H]3C(=O)N(C)C(=O)[C@@H]3[C@](C)(C1=O)N2C(=O)c1ccc(F)cc1	.	6	-1	-17	6	.	.
Cc1ccc2c(c1)cc(CN(Cc1ccc3c(c1)OCO3)C(=O)c1ccccc1)c1nnnn12	8.0*	6	-1	6	3	-1	-3
Cc1ccc(S(=O)(=O)N2CCN(C(=O)COC(=O)CSc3ccc(C)c(C)c3)CC2)c(C)c1	-1	-1	0	1	2	.	.
Fc1ccc(-n2c(-c3ccc4ccccc4n3)n[nH]c2=S)cc1	7.9*	15	-3	7	5	-6	-1
CCOc1ccc(CN2CCN(CC(O)Cn3c4ccccc4c4ccccc43)CC2)cc1 (stereo unspecified)	-5	-7	1	3	8	6	.
CCOc1ccc(C(C)NC(=O)c2ccc3c(c2)NC(=O)C(C)S3)cc1OCC (stereo unspecified)	10	10	-2	-1	0	.	.
CCC(Cc1ccccc1)NC(=O)C1=C(C)C(=O)OC12CCC(C)CC2 (stereo unspecified)	7.7*	2	0	-8	3	1	-3
Cc1cnc(C(=O)OCC(=O)Nc2cc(-c3ccccc3)nn2-c2ccccc2)cn1	11*	5	-1	-2	1	.	0
COCCCn1c(C(=O)NC2CCCCC2C)cc2c(=O)n3cccc(C)c3nc21 (stereo unspecified)	4.9*	3	-1	1	-2	-9	-6
CC(C)c1ccc(NC(=O)CCNS(=O)(=O)c2cccc3nsnc23)cc1	4.6*	-11	2	-23	9	6	-5
Cc1ccc(S(=O)(=O)N(C)C[C@@H]2Oc3ccc(NC(=O)Nc4cccc5ccccc45)cc3C(=O)N([C@H](C)CO)C[C@H]2C)cc1	-3	8	-1	-8	8	.	.
CCOc1ccc2nc(SCC(=O)N3CCCCCC3)c(C#N)cc2c1	5.3*	-21	4	-4	1	-4	0
CCc1ccc(CCC(=O)N2CCN(S(=O)(=O)c3sc(C(=O)O)c(C)c3C(=O)O)CC2)cc1	.	6	-1	1	0	.	.
COCCNC(=O)C(c1ccc(F)cc1)N(Cc1cccs1)C(=O)CCC(=O)Nc1ccccn1 (stereo unspecified)	5.5*	-7	1	-12	4	3	-2
CCCc1nc2ccc(NC(=O)c3cccs3)cc2c(=O)n1Cc1ccc(Cl)cc1	-6	5	-1	-9	4	-11	.
Cc1nc(NC(=O)c2ccc(Br)o2)ccc1Br	11*	-8	2	-27	11	-4	-1
